Measured values as given in PubChem BioAssay AID1159580 (chemical genetic matrix, 2015).
About 2,000 (36%) of roughly 5,500 compounds were called active. Another 18% or so got no clear call; they are omitted. Rule as the data show it: active = normalized growth mostly below about 0.91 (no sharp cut-off); inconclusive = no clear call, values can overlap the other calls; inactive = mostly above about 0.92. The list shows a part of the results.

Test: chemical genetic growth profiling, strain panel (AID 1159580);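 also: tested at 20 µM; growth read once vehicle control cultures reached saturation at 30 °C; 1 = growth at the plate median or of vehicle wells; lower values mean less growth of the strain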
Details: S. cerevisiae deletion strains, growth OD

Measured: normalized growth

O=C(O)CF
inactive: locus YAL013W, strain DEP1, stronger effect = lower value 0.998 | locus YAL021C, strain ccr4, stronger effect = lower value 1.01 | locus YAL026C, strain drs2, stronger effect = lower value 1.02 | locus YAL030W, strain snc1, stronger effect = lower value 1.02 | locus YBL061C, strain skt5, stronger effect = lower value 1.02 | locus YBR009C, strain hhf1, stronger effect = lower value 1.06 | locus YBR021W, strain FUR4, stronger effect = lower value 0.97 | locus YBR023C, strain chs3, stronger effect = lower value 1.03 | locus YBR171W, strain sec66, stronger effect = lower value 1.03 | locus YBR229C, strain ROT2, stronger effect = lower value 0.987 | locus YBR231C, strain swc5, stronger effect = lower value 1.01 | locus YBR279W, strain paf1, stronger effect = lower value 1.03 | locus YCL011C, strain gbp2, stronger effect = lower value 1.03 | locus YCL016C, strain dcc1, stronger effect = lower value 1.04 | locus YCL029C, strain bik1, stronger effect = lower value 0.975 | locus YCL061C, strain MRC1, stronger effect = lower value 1.02 | locus YCL069W, strain vba3, stronger effect = lower value 1.02 | locus YCR088W, strain abp1, stronger effect = lower value 1.02 | locus YDL005C, strain med2, stronger effect = lower value 1.02 | locus YDL035C, strain GPR1, stronger effect = lower value 1 | locus YDL040C, strain nat1, stronger effect = lower value 1.02 | locus YDL074C, strain BRE1, stronger effect = lower value 1.03 | locus YDL101C, strain DUN1, stronger effect = lower value 0.995 | locus YDL134C, strain PPH21, stronger effect = lower value 0.994 | locus YDL185W, strain tfp1, stronger effect = lower value 0.967 | locus YDL192W, strain arf1, stronger effect = lower value 0.98 | locus YDR001C, strain nth1, stronger effect = lower value 1.02 | locus YDR069C, strain doa4, stronger effect = lower value 1 | locus YDR101C, strain arx1, stronger effect = lower value 0.969 | locus YDR137W, strain rgp1, stronger effect = lower value 1.03 | locus YDR150W, strain NUM1, stronger effect = lower value 0.995 | locus YDR159W, strain sac3, stronger effect = lower value 0.997 | locus YDR162C, strain NBP2, stronger effect = lower value 1.03 | locus YDR195W, strain ref2 1 | locus YDR297W, strain sur2, stronger effect = lower value 1.03 | locus YDR318W, strain mcm21, stronger effect = lower value 0.965 | locus YDR334W, strain swr1, stronger effect = lower value 1.03 | locus YDR335W, strain msn5, stronger effect = lower value 1.03 | locus YDR388W, stronger effect = lower value 0.989 | locus YDR392W, strain spt3, stronger effect = lower value 0.981 | locus YDR502C, strain sam2, stronger effect = lower value 0.994 | locus YEL003W, strain gim4, stronger effect = lower value 1.03 | locus YEL037C, strain rad23, stronger effect = lower value 1.03 | locus YEL061C, strain CIN8 (second series), stronger effect = lower value 1.03 | locus YEL061C, strain CIN8, stronger effect = lower value 0.998 | locus YER015W, strain faa2, stronger effect = lower value 1.02 | locus YER016W, strain bim1, stronger effect = lower value 1.01 | locus YER110C, stronger effect = lower value 0.974 | locus YER111C, strain swi4, stronger effect = lower value 1.03 | locus YER155C, strain BEM2 (second series), stronger effect = lower value 1.01 | locus YER155C, strain BEM2, stronger effect = lower value 0.999 | locus YER167W, strain BCK2, stronger effect = lower value 0.985 | locus YFR010W, strain ubp6, stronger effect = lower value 1.03 | locus YGL078C, strain dbp3, stronger effect = lower value 0.99 | locus YGL086W, strain mad1, stronger effect = lower value 0.973 | locus YGL167C, strain pmr1, stronger effect = lower value 1.03 | locus YGL173C, strain kem1, stronger effect = lower value 1.03 | locus YGL227W, strain vid30, stronger effect = lower value 1.02 | locus YGL240W, strain doc1, stronger effect = lower value 1 | locus YGL248W, strain PDE1, stronger effect = lower value 0.992 | locus YGL253W, strain hxk2, stronger effect = lower value 1.01 | locus YGR078C, strain PAC10, stronger effect = lower value 1.03 | locus YGR135W, strain pre9, stronger effect = lower value 1.01 | locus YGR229C, strain SMI1, stronger effect = lower value 1.02 | locus YGR252W, strain gcn5, stronger effect = lower value 0.811 | locus YHR013C, strain ard1, stronger effect = lower value 1.07 | locus YHR027C, strain rpn1, stronger effect = lower value 1.02 | locus YHR030C, strain SLT2, stronger effect = lower value 0.988 | locus YHR079C, strain IRE1 (second series), stronger effect = lower value 0.979 | locus YHR094C, strain hxt1, stronger effect = lower value 0.995 | locus YHR129C, strain ARP1, stronger effect = lower value 0.998 | locus YHR142W, strain chs7, stronger effect = lower value 1.03 | locus YHR200W, strain rpn10, stronger effect = lower value 0.966 | locus YIL066C, strain RNR3, stronger effect = lower value 0.988 | locus YIL073C, strain SPO22, stronger effect = lower value 0.916 | locus YIL125W, strain kgd1, stronger effect = lower value 0.986 | locus YIR030C, strain dcg1, stronger effect = lower value 0.991 | locus YJL092W, strain hpr5, stronger effect = lower value 1.02 | locus YJL095W, strain BCK1 (second series), stronger effect = lower value 1.04 | locus YJL095W, strain BCK1, stronger effect = lower value 1.03 | locus YJL115W, strain asf1, stronger effect = lower value 1.02 | locus YJL129C, strain trk1, stronger effect = lower value 1.05 | locus YJL134W, strain LCB3, stronger effect = lower value 0.986 | locus YJL154C, strain vps35, stronger effect = lower value 1.02 | locus YJL164C, strain tpk1, stronger effect = lower value 1.04 | locus YJL166W, strain qcr8, stronger effect = lower value 1 | locus YJL168C, strain set2, stronger effect = lower value 0.986 | locus YJL187C, strain SWE1 (second series), stronger effect = lower value 1.01 | locus YJL187C, strain SWE1, stronger effect = lower value 1.02
